Assays:
Experiment in all cases: PBM binding z-score (relative to random genomic background probes); higher = stronger binding; sequences stand for … in GC…GCGATTGACAGCGTAGAATGAAGG
[1] = tested on: RARb homodimer (NR concentration 270 nM)
Method in brief: (§1)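 Custom Agilent 4×180K protein-binding microarrays carried double-stranded probes. Their 34-nt variable regions held direct-repeat seeds, single-nucleotide variants, half-site ablations and random human genomic background sequences. Arrays were incubated 1 h with ligand-free nuclear receptor dimers in PBS pH 7.4, 2% milk, 0.02% Triton X-100, 1 mM DTT, 0.2 mg/mL BSA and 0.4 mg/ml salmon testes DNA. Antibodies against each partner (one per run) detected binding, and scanned fluorescence was regression-normalized. Binding z-scores use random background probes as reference.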

[2] = tested on: RARg:RXRa (NR concentration 270 nM, RXRa partner concentration 90 nM)
Method in brief: as §1

[3] = tested on: RARg homodimer (NR concentration 270 nM)
Method in brief: as §1

[4] = tested on: RXRa DBDmut IVT, anti-RXR (DBD mutation: RXRa K156A/R161A, NR concentration 90 nM)
Method in brief: as §1

[5] = tested on: RXRa homodimer (NR concentration 180 nM)
Method in brief: as §1

[6] = tested on: THRa:RXRa (NR concentration 90 nM, RXRa partner concentration 90 nM)
Method in brief: as §1

[7] = tested on: THRa homodimer (NR concentration 90 nM)
Method in brief: as §1

[8] = tested on: VDR homodimer (NR concentration 270 nM)
Method in brief: as §1

Sequence	PBM binding z-score [1]	PBM binding z-score [2]	PBM binding z-score [3]	PBM binding z-score [4]	PBM binding z-score [5]	PBM binding z-score [6]	PBM binding z-score [7]	PBM binding z-score [8]
ATCGAAAGGCCGACGAGGTGAGTATACACCGTTT	0.596	0.783	1.08	-0.604	0.344	1.5	0.378	-0.425
TCTCGGAGGACACGAAGGTCGGAGCTTTCCAGAG	1.42	1.23	1.5	0.608	0.322	1.64	0.121	0.0854
ACAGACAGGTGATGAAGGTAACTCGGGCTATCAT	0.556	0.166	0.396	-0.159	0.351	0.765	0.0589	-0.217
TCTTGTAGATCAGCAGGTTAATAAAGCTGGCCAA	-0.292	-0.0895	-0.342	0.531	0.393	0.0327	-0.292	-0.451
TCTTGTAGTTCAAGCAGGTTAAGAAAGCCTGAGT	1.48	1.44	1.65	2.37	1.47	1.63	-0.0988	2.02
CCTACTGGGCCAAAAAAGTCATTGATGCCGATAA	-0.0259	-0.155	0.0325	-0.134	-0.184	-0.184	-0.612	-0.687
CAAACTAGGTCACCGGATGGTCAAAGTCCGCATG	4.02	5.82	5.58	1.74	4.05	3.57	1.85	1.1
AATCCAGGGTCATCGTAGGCCAGAGTACGCACAG	3.82	5.9	5.22	3.32	6.77	4.55	1.86	4.06
ACTATTAGTCGAGACGAGGGCAACCGATAGGTTG	0.973	0.43	0.663	0.357	0.46	0.977	0.0699	0.358
ATATGTAGGTTGGCTGGGGTCATTCAGACTAGGC	3.37	3.5	2.19	1.81	5.15	4.72	3.62	5.57
TATACAGGGTCAAAGGCCAGAGCACGAATGTCGA	3.57	5.66	5.23	3.1	6.87	3.46	0.672	2.9
TCCATTAGTTGATTAGGGCAACCGAAACAGCGGA	0.875	0.57	0.556	1.09	0.491	0.718	0.498	0.246
ACTATTAGTTGATACGAGGGCAACCGATAGGTTG	1.59	1.03	0.921	1.04	0.536	2.55	0.673	0.979
TCATATATGTAAATGCTAGGTGAAAGTCCGATCT	0.368	0.1	0.244	1.18	0.654	1.01	0.597	-0.0734
ACTATTAGTTCAGACGAGGGCAACCGATAGGTTG	2.05	1.74	1.88	2.26	0.943	4.09	0.384	2.44
CCTACTGGGCCACGAAACGTCATTGATTCAGTGA	-0.373	-0.321	0.105	-0.404	-0.385	-0.288	-0.682	-1.01
CCGACTGGGGCATAAAGGTTACCATACCATCCGG	2.16	1.92	1.79	-0.788	1.63	1.19	-0.376	0.423
ATCGAAAGGACGAAGGTGAGTATACCCACCCGAA	0.646	1.11	1.26	-0.397	0.555	0.23	-0.316	-0.271
GGAACGAGGGCAAAGTTGTTAGCATCTGTCGACG	1.15	1.47	1.48	2.61	1.11	1.12	-0.449	1.32

Sequence	PBM binding z-score [1]	PBM binding z-score [2]	PBM binding z-score [3]	PBM binding z-score [4]	PBM binding z-score [5]	PBM binding z-score [6]	PBM binding z-score [7]	PBM binding z-score [8]
ACAGACAGGTGAGTGAAGGTAACTCTGCTGGACG	0.091	0.24	0.455	-0.298	0.622	1.52	-0.492	-0.195
TCGAGTAGGTCAGGGGCATTCAGAATGGCGTCGA	2.9	3.14	3.99	0.647	2.5	1.6	0.0377	0.669
AGTCAAAGTTCATCTAGGTACCGTAAGATATGCT	3.72	5.39	5.76	4.67	4.36	3.05	-0.565	5.46
TCTTGAAGATCAGCAGGTTAAGAAAGCTGGCCAA	-0.114	-0.154	-0.281	0.572	0.316	-0.00481	-1.05	-0.317
ACTTACGGGTCAACGAGGTTATAGAACGCGTATA	3.89	5.69	5.34	2.56	6.54	4.21	1.21	3.53
ACAGAGAGGTGATGAAGGTAACTCAGGCTATCAT	0.584	0.531	0.832	-0.266	0.587	1.33	0.312	-0.222
GATACAGGGTCCGCTAGAGGCCAGAGTATGGAAA	0.0694	0.628	0.211	-0.114	-0.246	0.0317	-1.09	-0.148
ATCTCTAGGTAAATATAGTTCAGTGAATGCAAAT	1.1	1.03	1.14	0.551	0.623	1.05	0.0877	1.2
CCTAGTAGGTCAAGGTCACACACGCTATAGGTAC	5.28	6.17	7.17	2.82	6.23	4.3	4.17	3.86
GATACAGGGTCAGTTAGAGGCCAGAGTATGGAAA	3.21	5.99	4.52	1.88	3.67	2.73	0.565	1.51
CTCGAAAGATCGGTTGAGGTGAGTATACGGATAA	-0.106	-0.00103	-0.0275	-0.15	0.118	3.31	0.715	-0.316
GCTGCTAGGTCAACTGATGGTCAGTTAAAGCTCG	3.55	5.17	5.45	1.51	2.85	3.15	1.05	-0.147
TCTTGTTGATCAGCAGGTTAAGAAAGCTGGCCAA	0.158	-0.129	-0.598	0.635	0.257	0.181	-0.779	-0.748
CAGCCTAGGTCTGGGCCAGTATAGGAGGAACGTT	-0.496	-0.501	-0.44	-1	-0.703	-0.77	-1.16	-0.974
GCTCGGAGGACAATGTCAGAGCTTTGTCCGTAGA	0.0448	-0.133	0.0822	0.18	-0.593	0.348	-0.612	-0.447
AGCTCTAGGTAACAAGTTCAGTGAAAGAGAGGAC	1.92	1.12	1.23	0.916	0.551	1.49	0.681	2.64
CGACCAAGGTGAACAAGGTCGTTGATTACTATTC	2.12	1.92	1.56	0.907	2.13	3.35	1.68	1.82
GGTGCTAGGTCAGGTTGGTCAGCTAACGGGTACG	3.2	2.9	4.21	0.112	1.38	1.94	1.19	0.971
ACTATTAGTTAAGACGAGGGCAACCGATAGGTTG	1.34	0.59	0.902	0.459	0.55	1.85	0.204	0.991

Sequence	PBM binding z-score [1]	PBM binding z-score [2]	PBM binding z-score [3]	PBM binding z-score [4]	PBM binding z-score [5]	PBM binding z-score [6]	PBM binding z-score [7]	PBM binding z-score [8]
ATCTCTAGGTAAGACTCGGTTCAGTGAAGAACGC	0.578	0.12	0.211	0.708	0.162	0.549	0.875	2.06
AGAACGAGGACAATGAGTTGATAGCACGGGTGGC	0.202	0.444	1.06	1.31	0.454	2.19	1.15	2.33
CCTGCTGGGCCATTCAGAGGTCATTGATCATATG	4.1	4.63	3.19	1.05	3.79	3.24	1.12	3.17
CGAACGAGGGCATCAGTTGATAGCAAATGCCGAT	0.822	0.928	1.83	2.49	0.686	0.964	-0.293	1.48
TCTAGTTCGTCAAAGGTCACACACTCGAAATGCG	4.99	6.46	6.31	2.95	6.75	4.64	2.53	3.49
TGAATGAGGTTATAAGATGAGGGAACGTTGCAAA	0.278	1.31	1.12	0.817	1.76	1.77	0.282	0.388
CGTCCAAGGTCAATGCTCGGTCAGTGAAAGCATT	4.62	6.85	6.5	3.69	5.11	3.71	2.09	2.86
TTACCAAAGTGAGCTGAGGTCGTTGATCCAACTC	0.526	0.117	-0.105	-0.0811	0.805	3.02	1.36	1.95
TCATATAGGTAATACAGGGGAAAGTCGGCATCTA	0.303	0.419	0.551	1.97	0.857	0.893	0.385	-0.00129
ACTAGCAGGCCAAGGGCCACTCAAGATTAGTCCG	0.598	0.143	0.443	-0.506	0.0111	-0.212	-0.921	-0.964
GCTAGTTGGTCAGTAAAAGGTCACACATCGGTCG	5.17	5.41	4.73	0.844	5.27	3.54	1.84	1.47
TCAAACAGGTGAAGGTAACTCAGGTACGCAGTCG	0.716	0.691	0.597	1.43	1.13	1.44	0.12	0.467
GATACAGGGTCAAGGCCAGAGTTCGCGTATTGAT	4.11	5.64	5.19	2.9	6.18	3.64	1.21	4.76
CCTAGTTGGTCAAAGTCACACACGCTATAGGTAC	1.28	0.912	1.23	0.833	0.561	0.212	0.467	0.811
AGAATGAGGTTACCAAAGATCACGGAAACGCTTG	1.02	2.24	1.89	1.17	2.95	3.03	0.696	0.151
CAAACTAGGTCACGAAAGGTCAAAGACGAATGAC	5.96	7.75	8.37	2.55	8.19	5.15	2.72	3.52
ATATGTAGGTTATCGGGTCATTCAATTTGCGCAT	3.35	3.52	2.68	1.57	3.4	3.59	2.86	2.76
CTACCAAGGTGGACAAGGTCGTTGATTACTATTC	1	0.429	0.319	0.874	0.711	1.81	0.933	1.68

Source: the supplement of paper PMC6555819
